High-throughput results as filed in PubChem.
Sampled rows, rich in hits. Any-hit rate of the full collection: about 2.5%.
ULK1 inh: blocks human autophagy kinase ULK1 | AlphaScreen Atg13 phosphorylation by ULK1, luminescence | inhibition, % at 5.96 µM | hit rate 1.9% among 30,000 | AID 1259251; in the data active = inhibition above about 43%;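 also: 0% = median of compound wells and 100% = no enzyme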
Target sequence (O75385 whole entry, looked up): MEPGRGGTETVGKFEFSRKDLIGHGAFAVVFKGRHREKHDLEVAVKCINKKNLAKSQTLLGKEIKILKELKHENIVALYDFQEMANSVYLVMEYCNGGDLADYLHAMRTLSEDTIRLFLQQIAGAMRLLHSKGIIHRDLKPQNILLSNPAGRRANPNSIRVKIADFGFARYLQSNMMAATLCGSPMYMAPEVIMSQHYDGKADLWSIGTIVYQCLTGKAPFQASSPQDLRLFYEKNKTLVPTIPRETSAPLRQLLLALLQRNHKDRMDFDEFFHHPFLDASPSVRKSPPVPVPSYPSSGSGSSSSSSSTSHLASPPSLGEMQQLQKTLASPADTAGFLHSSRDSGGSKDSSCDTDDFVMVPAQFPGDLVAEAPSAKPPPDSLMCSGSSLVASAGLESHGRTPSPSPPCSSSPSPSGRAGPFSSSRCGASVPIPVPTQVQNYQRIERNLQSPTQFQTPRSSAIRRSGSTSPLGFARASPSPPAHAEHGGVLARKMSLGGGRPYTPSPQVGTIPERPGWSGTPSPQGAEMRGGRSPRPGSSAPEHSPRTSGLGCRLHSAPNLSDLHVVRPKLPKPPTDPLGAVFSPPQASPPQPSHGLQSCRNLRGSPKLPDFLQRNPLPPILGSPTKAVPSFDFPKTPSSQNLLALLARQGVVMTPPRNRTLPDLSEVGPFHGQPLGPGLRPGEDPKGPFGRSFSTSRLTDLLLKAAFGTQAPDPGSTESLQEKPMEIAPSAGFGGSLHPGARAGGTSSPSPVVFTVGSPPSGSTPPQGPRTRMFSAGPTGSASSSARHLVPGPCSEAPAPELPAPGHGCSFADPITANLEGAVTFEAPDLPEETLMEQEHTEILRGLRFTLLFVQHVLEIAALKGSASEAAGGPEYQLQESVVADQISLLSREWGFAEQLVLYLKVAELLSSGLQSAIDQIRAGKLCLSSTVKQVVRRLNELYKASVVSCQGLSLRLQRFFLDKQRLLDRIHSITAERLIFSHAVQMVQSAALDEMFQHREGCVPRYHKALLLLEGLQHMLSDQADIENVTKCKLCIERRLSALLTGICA
ASK1 primary: inhibitors of human ASK1 kinase; hit rate 0.99% among 22,000; AID 1159602; Q99683; AlphaScreen MKK6 phosphorylation by ASK1, luminescence; inhibition, % at 7.44 µM; in the data active = inhibition above about 35%;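 also: 0% = median of compound wells and 100% = no enzyme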
AlphaScreen intf: counter-screen for ASK1 inhibitors: AlphaScreen optical interference; shares compounds with ASK1 primary; AlphaScreen TruHits beads, signal interference counterscreen; IC50, µM; hit rate 20% among 220; AID 1159604;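 active = IC50 of 10 µM or lower in the counterscreen; inactive = IC50 above 10 µM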;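 also: loss of AlphaScreen light from TruHits beads alone with no ASK1 enzyme present; potency of signal reduction so a low IC50 flags an assay artifact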
Starred values were filed as active, the others as inactive; i = inactive; . = no result shown; ! = not active in a repeat.

SMILES	ULK1 inh	ASK1 primary	AlphaScreen intf
Nc1cc(C2=C3C=CN=C3C(=O)NCC2)c(O)[nH]1	71*	38*	>19
c1cc(-c2cncc(N3CCOCC3)c2)nc(Nc2ccc(-n3cncn3)cc2)n1	11	17	.
COc1ccc(CCNc2nc(N3CCN(Cc4ccc5c(c4)OCO5)CC3)nc3c2ncn3C2CCCCC2)cc1	15	48*	>23
Oc1ccc(CCNc2ncnc3nc(N4CCN(Cc5ccc6c(c5)OCO6)CC4)[nH]c23)cc1	13	41*	i
COc1cc2nc(Nc3nc4ccccc4n3C)nc(Nc3cc(OC)c(OC)c(OC)c3)c2cc1OC	1	8	.
Fc1cc(-c2ccnc(Nc3ccc(N4CCOCC4)cc3)n2)cc(N2CCN(C3CC3)CC2)c1	56*	40*	>19
c1cnc2ccc(Nc3nc(Nc4ccc(N5CCOCC5)cc4)c4[nH]cnc4n3)cc2c1	-12	41*	>20
CC(=O)c1cccc(-c2cc(Nc3ccc(N4CCOCC4)cc3)nc(N)n2)c1	8	8	.
Cc1ncn(-c2ccc(Nc3nccc(-c4ccc(C#N)c(N5CCC(O)CC5)c4)n3)cc2)n1	-1	-6	.
FC(F)(F)c1cc(-c2ccnc(Nc3ccc(N4CCOCC4)cc3)n2)cc(N2CCOCC2)c1	16	45*	>19
CC(C)n1cnc2c(NC3CC3)nc(-c3ccc(N4CCN(C)CC4)cc3)nc21	6	1	.
CC(=O)Nc1ccc(Nc2nc(NCCN3CCOCC3)nc3c2ncn3-c2ccsc2)cc1	17	-6	.
CCOC(=O)c1c(Cl)ccc2cnc(Nc3ccc(-n4cnc(N5CCOCC5)n4)cc3)nc12	5	-4	.
CNC[C@H](O)c1ccc(O)c(O)c1	0	.	.
Cc1cnc(Nc2ccncn2)nc1NCCN1CCOCC1	3	0	.
COc1cc(N2CCOCC2)ccc1Nc1cc(NCc2ccccc2)c(C(F)(F)F)cn1	18	1	.
Cc1ccc(-c2cccc3cnc(NC4CCN(C(=O)N5CCCC5)C4)nc23)cn1 (configuration not stated)	26	13	.
O=C1c2cccc(O)c2C(=O)c2c(O)cccc21	30	.	.
Cc1onc(-c2nc(Nc3ccc(-n4cnc(N5CCOCC5)n4)cc3)ncc2Cl)c1-c1cnn(C)c1	-22	14	.
c1ccc(OCCNc2nc(Nc3ncccn3)nc3nc[nH]c23)cc1	5	9	.
Oc1cc(O)cc(O)c1	7	.	.
O=C(NCCc1ccc(O)cc1)c1csc(Nc2ccncn2)n1	13	5	.
COc1cc2nc(Nc3nc4ccccc4n3C)nc(Nc3ccc(N4CCOCC4)cc3)c2cc1OC	-13	67*	i
COc1cc2nc(-c3c(C)nn(C)c3C)nc(Nc3ccc(Oc4ccccc4)cc3)c2cc1OC	-16	-2	.
O=C(O)c1ccccc1Nc1ccccn1	12	.	.
SMILES	ULK1 inh	ASK1 primary	AlphaScreen intf
Cc1cc(Nc2ccc3c(c2)OCO3)nc(NCc2ccc3c(c2)OCO3)n1	-5	34	.
COc1cc(N2CCOCC2)ccc1Nc1cc(Nc2ccccc2-c2ncccn2)c(C(F)(F)F)cn1	9	7	.
FC(F)(F)c1ccc(Cn2cnc3c(Nc4ccccc4)nc(Nc4ccc(N5CCOCC5)cc4)nc32)cc1	-18	28	.
NC(=O)c1ccc(-c2nc(NCc3cccc(C(F)(F)F)c3)c3ncn(Cc4ccc(C(F)(F)F)cc4)c3n2)cc1	-6	41*	>17
CC(=O)Nc1ccc(Nc2cc(C)nc(N3CCN(c4ccccn4)CC3)n2)cc1	-11	7	.
Oc1ccc(CCNc2nc(Nc3ncccn3)nc3nc[nH]c23)cc1	8	-6	.
Cn1ccc2cc(-c3cc(Nc4ccc(N5CCOCC5)cc4)nc(N)n3)ccc21	26	46*	>20
Cc1cc(Nc2ccc3c(c2)OCO3)nc(Nc2ccc(N3CCOCC3)cc2)n1	-18	73*	i
COc1ccc(CCNc2nc(Nc3cccc(N(C)C)c3)nc3cc(OC)c(OC)cc23)cc1	-9	61*	7.6*
Cc1ccc(-c2ncn(-c3ccc(Nc4ncc5ccc(-c6cnn(C)c6)cc5n4)cc3)n2)cn1	1	17	.
c1ccc(CN2CCC(Nc3nc(Nc4ccc(N5CCOCC5)cc4)nc4c3ncn4-c3ccsc3)CC2)cc1	11	43*	9.3*
O=C(Cc1cn(-c2ccc(NCCCN3CCCC3=O)nn2)c2ccccc12)Nc1ccc(Oc2ccccc2)cc1	-13	16	.
c1cc(-n2cnc3c(Nc4ccc(N5CCOCC5)cc4)nc(N4CCOCC4)nc32)cs1	42	-10	.
CCN(CC)C(=O)C1CCCN(c2nc(NCc3cccnc3)c3cc(OC)c(OC)cc3n2)C1 (configuration not stated)	9	2	.
COc1cc(N2CCN(C)CC2)ccc1Nc1cc(Nc2ccccc2-c2ncccn2)c(C(F)(F)F)cn1	53*	38*	i
O=C(NCCN1CCOCC1)c1ccnc(-c2ccc(C(=O)NC3CC3)cc2)c1	-12	0	.
COc1cc2nc(Nc3nccc4ccccc34)nc(Nc3ccc(NC(C)=O)cc3)c2cc1OC	-2	69*	>19
COc1ccc(CCNc2nc(Nc3ccc(N4CCOCC4)cc3)nc3c2ncn3-c2ccsc2)cc1	15	37*	7.4*
CC(=O)N1CCN(c2c(Cl)cccc2NC(=O)c2ccc(Br)o2)CC1	-21	-14	.
c1ccc(OCCNc2ccnc(Nc3cnccn3)n2)cc1	-2	-16	.
COc1cc2nc(Nc3ncccn3)nc(Nc3ccc(N4CCOCC4)cc3)c2cc1OC	-7	-1	.
Cc1ncn(-c2ccc(Nc3ncc4cccc(-c5cnn(C)c5)c4n3)cc2)n1	25	-8	.
FC(F)(F)c1ccc(Cn2cnc3c(Nc4ccc5c(c4)OCO5)nc(N4CCN(c5ccccn5)CC4)nc32)cc1	12	51*	>20
O=C(NC1CC1)c1ccc2nc(NC3CCC(O)CC3)sc2c1 (configuration not stated)	6	1	.
CCN(Cc1cccc(OC)c1)C(=O)Nc1ccc(-c2cn[nH]c2)cn1	2	-13	.
SMILES	ULK1 inh	ASK1 primary	AlphaScreen intf
c1ccc(CNc2cc(Nc3nccc4ccccc34)ncn2)cc1	-14	-16	.
O=C(Nc1ccc(N2CCOCC2)cc1)c1csc(Nc2ccc(N3CCOCC3)cc2)n1	32	-8	.
Cc1nc2ccc(-c3ccnc(Nc4cccc(C(=O)N5CCCC5)c4)n3)cc2c(=O)n1C	-10	3	.
Cc1nc(Nc2ccccc2)cc(-c2cncc(-c3ccc(F)cc3)c2)n1	-1	.	.
N#Cc1cc(-c2ccnc(Nc3ccc(N4CCOCC4)cc3)n2)cc(N2CCOCC2)c1	3	31	.
Cc1nc(C)n(-c2ccc(Nc3cc(-c4cnn(C)c4)ccn3)cc2)n1	7	-12	.
COc1cc2nc(Nc3ccc(N4CCOCC4)cc3)nc(Nc3ccccc3)c2cc1OC	-11	56*	8.5*
CC(C)n1cnc2c(NCc3ccccc3)nc(Nc3ccc(N4CCOCC4)cc3)nc21	-5	35	.
FC(F)(F)c1ccc(Cn2cnc3c(Nc4ccc(N5CCOCC5)cc4)nc(N4CCN(c5ccccn5)CC4)nc32)cc1	-11	38*	>20
